Compounds without any hit were thinned out: in the full panel of roughly 83,000, 20% have a hit.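 The test compound was applied at a single concentration to cells in 96-well plates for 48 hours, and percent growth was recorded.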 Calls of active or inactive are those of the source. Rule for the calls: active = growth percent below 10; inactive = the rest.
How the values were obtained:
Test in all cases: NCI-60 one-dose screen, 48 h (100 = growth as untreated, 0 = no growth, -100 = all killed)
Conditions in all cases: 10 µM unless noted
SK-MEL-2 melanoma = system: SK-MEL-2 melanoma
SN12C renal = system: SN12C renal
UO-31 renal = system: UO-31 renal
TK-10 renal = system: TK-10 renal
ACHN renal = system: ACHN renal
CAKI-1 renal = system: CAKI-1 renal
A498 renal = system: A498 renal
CCRF-CEM leukemia = system: CCRF-CEM leukemia
MOLT-4 leukemia = system: MOLT-4 leukemia

Measured: growth

COc1cccc(-n2cc(-c3nc(Cl)c4ccccc4n3)nn2)c1
inactive: SK-MEL-2 melanoma 89.5% | SN12C renal 95.2% | UO-31 renal 78.3% | TK-10 renal 105% | ACHN renal 112% | CAKI-1 renal 99.1% | A498 renal 72.9% | CCRF-CEM leukemia 103% | MOLT-4 leukemia 104%

COC1=CC(c2ccc[nH]2)=N/C1=C\c1[nH]c(C)c(C(=O)CCCCC(=O)Oc2ccc3c(c2)CCC2C3CC[C@]3(C)[C@@H](O)CC[C@@H]23)c1C (stereo partly specified)
inactive: SK-MEL-2 melanoma 70.5% | SN12C renal 58.8% | UO-31 renal 42.7% | TK-10 renal 96.7% | ACHN renal 62.9% | CAKI-1 renal 25.7% | A498 renal 38.5% | CCRF-CEM leukemia 17.2% | MOLT-4 leukemia 22.8%

Cn1cc(C=O)c2ccccc21
inactive: SK-MEL-2 melanoma 109% | SN12C renal 91.7% | UO-31 renal 60.6% | TK-10 renal 102% | ACHN renal 93.5% | CAKI-1 renal 94.6% | A498 renal 95.4% | CCRF-CEM leukemia 90.6% | MOLT-4 leukemia 92%

C=C1C(=O)O[C@H]2[C@H]1CC/C(COC(=O)NCc1ccc(OC)cc1)=C\CC[C@@]1(C)O[C@@H]21
inactive: SK-MEL-2 melanoma 53.4% | SN12C renal 32.8% | UO-31 renal 18.4% | TK-10 renal 31.2% | CAKI-1 renal 15% | A498 renal 89.4% | MOLT-4 leukemia 24.2%
active: ACHN renal 4.28% | CCRF-CEM leukemia 3.72%

COc1cc(CCn2nnc3c(Nc4ccc(N5CCOCC5)cc4)ncnc32)cc(OC)c1
inactive: SK-MEL-2 melanoma 115% | SN12C renal 103% | UO-31 renal 86.9% | TK-10 renal 123% | ACHN renal 97.4% | CAKI-1 renal 93.9% | A498 renal 80.4% | CCRF-CEM leukemia 84.5% | MOLT-4 leukemia 76.4%

Nc1c(C(=O)Nc2cccc(C(F)(F)F)c2)sc2nc3c(cc12)C(O)CCC3 (stereo unspecified)
inactive: SK-MEL-2 melanoma 30.7% | SN12C renal 51.5% | UO-31 renal 49.9% | TK-10 renal 54.6% | ACHN renal 54.6% | CAKI-1 renal 30.1% | CCRF-CEM leukemia 14.5% | MOLT-4 leukemia 24.7%
active: A498 renal -2.02%

Clc1ccc([I+]c2ccc(Cl)cc2Cl)c(Cl)c1
inactive: SK-MEL-2 melanoma 77.4% | SN12C renal 33.3% | ACHN renal 29.6% | CAKI-1 renal 27% | A498 renal 69.9%
active: UO-31 renal -50.8% | TK-10 renal -82.4% | CCRF-CEM leukemia -1.96% | MOLT-4 leukemia -6.5%

Cc1ccc(OCCn2c(C)nn(-c3ccc(Cl)cc3)c2=O)cc1
inactive: SK-MEL-2 melanoma 146% | SN12C renal 105% | UO-31 renal 83.9% | TK-10 renal 131% | ACHN renal 103% | CAKI-1 renal 93.7% | A498 renal 117% | CCRF-CEM leukemia 99.9% | MOLT-4 leukemia 111%

CCC1=C[C@@H]2CN(C1)Cc1c([nH]c3ccccc13)[C@@](C(=O)OC)(c1cc3c(cc1OC)N(C=O)[C@H]1[C@@](O)(C(=O)OC)[C@H](OC(C)=O)[C@]4(CC)[C@@H]5C[C@@H]5CN5CC[C@]31[C@@H]54)C2
inactive: SK-MEL-2 melanoma 18% | SN12C renal 21.9% | UO-31 renal 28.7% | TK-10 renal 49.2% | ACHN renal 35.6% | MOLT-4 leukemia 13.4%
active: CAKI-1 renal 8.29% | A498 renal -8.16% | CCRF-CEM leukemia 8.71%

Clc1cccc(Cl)c1Cn1c(-c2cncs2)nc2ccccc21
inactive: SK-MEL-2 melanoma 73.3% | SN12C renal 81.6% | UO-31 renal 68.3% | TK-10 renal 85.1% | ACHN renal 86.8% | CAKI-1 renal 66.5% | A498 renal 125% | CCRF-CEM leukemia 85% | MOLT-4 leukemia 62.9%

COc1ccc(-c2nnc(COc3ccc(NC(=O)Nc4ccc(Cl)c(C(F)(F)F)c4)cc3F)o2)cc1
active: SK-MEL-2 melanoma -7.3% | UO-31 renal 2.2% | ACHN renal -23.2% | CAKI-1 renal 4.77% | A498 renal -1.59% | CCRF-CEM leukemia 0.195% | MOLT-4 leukemia 2.69%
inactive: SN12C renal 21.2% | TK-10 renal 35%

CC1CCN(C(=O)CSc2nc3sc4c(c3c(=O)[nH]2)CCCC4)CC1
inactive: SK-MEL-2 melanoma 80.2% | SN12C renal 102% | UO-31 renal 82.6% | TK-10 renal 163% | ACHN renal 101% | CAKI-1 renal 96.4% | A498 renal 95.8% | CCRF-CEM leukemia 74.4% | MOLT-4 leukemia 98.5%

CC[C@]1(O)C[C@@H]2CN(Cc3c([nH]c4ccccc34)[C@@](C(=O)OC)(c3cc4c(cc3OC)N(C)[C@H]3[C@@](O)(C(=O)OC)[C@H](OC(C)=O)[C@]5(CC)[C@@H]6C[C@@H]6CN6CC[C@]43[C@@H]65)C2)C1
inactive: SN12C renal 34.1% | UO-31 renal 68.5% | TK-10 renal 55.7% | ACHN renal 47.8% | CAKI-1 renal 50.6%
active: SK-MEL-2 melanoma 9.71% | A498 renal -8.06% | CCRF-CEM leukemia 1.15% | MOLT-4 leukemia 1.8%

O=C(N/N=C/c1c(Cl)cccc1Cl)c1ccccc1Nc1ccnc(C(F)(F)F)c1
inactive: SK-MEL-2 melanoma 69.6% | SN12C renal 75.7% | UO-31 renal 84.1% | TK-10 renal 95.4% | ACHN renal 78.8% | CAKI-1 renal 77.6% | A498 renal 73.6% | CCRF-CEM leukemia 81.6% | MOLT-4 leukemia 63.4%

O=Nc1c(-c2c(O)[nH]c3ccc([N+](=O)[O-])cc23)[nH]c2ccc(O)cc12
active: SK-MEL-2 melanoma -55% | UO-31 renal -1.14% | ACHN renal -25.8% | CAKI-1 renal -14.3% | A498 renal -24.5% | CCRF-CEM leukemia 0.486% | MOLT-4 leukemia 2.17%
inactive: SN12C renal 23.7% | TK-10 renal 49.9%

COc1ccc2c(c1)C(=O)/C(=C/c1ccc(O)cc1)O2
active: UO-31 renal -97.4%
inactive: SK-MEL-2 melanoma 81.2% | SN12C renal 76.8% | TK-10 renal 75.1% | ACHN renal 96.4% | CAKI-1 renal 71.8% | A498 renal 94.8% | CCRF-CEM leukemia 104% | MOLT-4 leukemia 62.8%

CCCCCc1c(C)[nH]c(/C=c2\[nH]/c(=C3/C=c4ccccc4=N3)cc2OC)c1C
active: SK-MEL-2 melanoma -73.9% | SN12C renal -51.4% | UO-31 renal -89.7% | TK-10 renal -47% | ACHN renal -78.3% | CAKI-1 renal -38.7% | A498 renal -29.4% | CCRF-CEM leukemia -19% | MOLT-4 leukemia -23.1%

O=C(Nc1ccc(I)cc1)c1cccc([N+](=O)[O-])c1O
active: SK-MEL-2 melanoma -11.9% | UO-31 renal -0.371% | TK-10 renal 7.73% | A498 renal -6.2% | MOLT-4 leukemia 8.55%
inactive: SN12C renal 20.3% | ACHN renal 21.8% | CAKI-1 renal 13.4% | CCRF-CEM leukemia 25.9%

Cc1nc2sccn2c1-c1csc(Nc2ccccc2Cl)n1
inactive: SK-MEL-2 melanoma 33.9% | SN12C renal 57.1% | UO-31 renal 42.4% | TK-10 renal 61% | ACHN renal 58.9% | CAKI-1 renal 34.6% | A498 renal 31.5% | CCRF-CEM leukemia 48.6% | MOLT-4 leukemia 17%

COc1cc(-c2n[nH]nc2-c2ccc3c(c2)OCCO3)cc(OC)c1OC
active: A498 renal -14.6% | CCRF-CEM leukemia 5.78% | MOLT-4 leukemia 5.49%
inactive: SK-MEL-2 melanoma 26.6% | SN12C renal 31% | UO-31 renal 27.1% | TK-10 renal 52.4% | ACHN renal 12.3% | CAKI-1 renal 18.4%

CNC(C)=O
inactive: SK-MEL-2 melanoma 104% | SN12C renal 100% | UO-31 renal 93.3% | TK-10 renal 91.1% | ACHN renal 118% | CAKI-1 renal 96.2% | A498 renal 104% | CCRF-CEM leukemia 103% | MOLT-4 leukemia 95%

CC1=NN2C(=NC3=C(CCC/C3=C\c3ccc(Cl)cc3)C2c2ccc(Cl)cc2)S1 (stereo unspecified)
inactive: SK-MEL-2 melanoma 86.3% | SN12C renal 102% | UO-31 renal 86.1% | TK-10 renal 111% | ACHN renal 98.2% | CAKI-1 renal 99.9% | A498 renal 87.6% | CCRF-CEM leukemia 84.7% | MOLT-4 leukemia 72.9%

COC1=CC(c2ccc[nH]2)=N/C1=C\c1[nH]c(C)c(C(=O)CCCCC(=O)Nc2ccccc2)c1C
inactive: SK-MEL-2 melanoma 90.7% | SN12C renal 73.5% | UO-31 renal 49.9% | ACHN renal 95.8% | A498 renal 116% | CCRF-CEM leukemia 58.9% | MOLT-4 leukemia 76.6%
active: TK-10 renal -11.9% | CAKI-1 renal 3.42%

CCn1cc(C(=O)O)c(=O)c2cc(F)c(N3CCN(S(=O)(=O)c4c(C)cc(C)cc4C)CC3)cc21
inactive: SK-MEL-2 melanoma 88.7% | SN12C renal 88.5% | UO-31 renal 33.1% | TK-10 renal 97.5% | ACHN renal 75.8% | CAKI-1 renal 89.5% | A498 renal 78.9% | CCRF-CEM leukemia 81.8% | MOLT-4 leukemia 75.9%

Cn1c(C(N)=O)cc2c1-c1nc(NC3CCCCC3)ncc1CCC2
inactive: SK-MEL-2 melanoma 105% | SN12C renal 90.9% | UO-31 renal 67.2% | TK-10 renal 89.4% | ACHN renal 85.8% | CAKI-1 renal 83.3% | A498 renal 46% | CCRF-CEM leukemia 93.9% | MOLT-4 leukemia 85.1%

COc1cc(Cn2c(SCC(=O)Nc3ccc(Cl)cc3)nc3ccccc3c2=O)cc(OC)c1OC
inactive: SK-MEL-2 melanoma 81% | SN12C renal 71.2% | UO-31 renal 17.7% | TK-10 renal 67.8% | ACHN renal 18.9% | CAKI-1 renal 71.1% | A498 renal 41.4% | CCRF-CEM leukemia 83.1% | MOLT-4 leukemia 46.4%

COc1ccc(/C=C/c2nc(N3CCOCC3)c3cc(F)c(F)cc3n2)cc1OC
active: MOLT-4 leukemia 6.52%
inactive: SK-MEL-2 melanoma 43.3% | SN12C renal 33.4% | UO-31 renal 20.1% | TK-10 renal 28.8% | ACHN renal 33.1% | CAKI-1 renal 28.1% | A498 renal 45.5% | CCRF-CEM leukemia 35.8%

CCC(=O)Oc1cc(/C=C/C(=O)O[C@H]2C[C@H]3CN4CCc5c([nH]c6cc(OC)ccc56)[C@@H]4C[C@@H]3[C@@H](C(=O)OC)[C@@H]2OC)ccc1OC
inactive: SK-MEL-2 melanoma 101% | SN12C renal 55.9% | UO-31 renal 40.9% | TK-10 renal 75.2% | ACHN renal 46.2% | CAKI-1 renal 45.6% | CCRF-CEM leukemia 38.1% | MOLT-4 leukemia 50.8%
active: A498 renal 5.24%

CC(=O)Nc1ccc(S(=O)(=O)N2C(=O)CCC2C(=O)Nc2ccc(Br)cc2)cc1 (stereo unspecified)
active: CCRF-CEM leukemia 2.98% | MOLT-4 leukemia 5.48%
inactive: SK-MEL-2 melanoma 36.1% | SN12C renal 49.9% | UO-31 renal 21.9% | TK-10 renal 63.6% | ACHN renal 45.3% | CAKI-1 renal 32.3% | A498 renal 16.8%
